According to PubChem BioAssay AID1159580 (chemical genetic matrix, 2015):
Among all 5,500 compounds or so, about 2,000 (36%) were called active. Inconclusive results (about 18%) are left out. Rule as the data show it: active = normalized growth mostly below about 0.91 (no sharp cut-off); inconclusive = no clear call, values can overlap the other calls; inactive = mostly above about 0.92. The list shows a part of the results.

Assay: chemical genetic growth profiling, strain panel (AID 1159580);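 also: tested at 20 µM; growth read once vehicle control cultures reached saturation at 30 °C; 1 = growth at the plate median or of vehicle wells; lower values mean less growth of the strain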
Settings: growth OD

Measured: normalized growth

COC(=O)C[C@H]1C(C)(C)C2(O)OC34CC2C(=O)[C@]1(C)C3CC[C@]1(C)C4=CC(=O)O[C@H]1c1ccoc1 (some centres not stated)
inactive: S. cerevisiae deletion strains, locus YJR043C, strain POL32, hits give low values 0.992 | S. cerevisiae deletion strains, locus YJR066W, strain TOR1, hits give low values 0.92 | S. cerevisiae deletion strains, locus YKL009W, strain mrt4, hits give low values 1.03 | S. cerevisiae deletion strains, locus YKL068W, hits give low values 1.01 | S. cerevisiae deletion strains, locus YKL085W, strain MDH1 (second series), hits give low values 1.02 | S. cerevisiae deletion strains, locus YKL085W, strain MDH1, hits give low values 1.02 | S. cerevisiae deletion strains, locus YKL160W, strain elf1, hits give low values 1.01 | S. cerevisiae deletion strains, locus YKL190W, strain CNB1, hits give low values 0.994 | S. cerevisiae deletion strains, locus YKR001C, strain vps1, hits give low values 1.01 | S. cerevisiae deletion strains, locus YKR026C, strain gcn3, hits give low values 0.991 | S. cerevisiae deletion strains, locus YKR091W, strain srl3, hits give low values 0.985 | S. cerevisiae deletion strains, locus YLL001W, strain dnm1, hits give low values 1.02 | S. cerevisiae deletion strains, locus YLL026W, hits give low values 0.998 | S. cerevisiae deletion strains, locus YLL041C, strain sdh2, hits give low values 0.979 | S. cerevisiae deletion strains, locus YLR027C, strain aat2, hits give low values 1 | S. cerevisiae deletion strains, locus YLR039C, strain RIC1, hits give low values 1.05 | S. cerevisiae deletion strains, locus YLR058C, strain SHM2, hits give low values 1 | S. cerevisiae deletion strains, locus YLR102C, strain apc9, hits give low values 1.01 | S. cerevisiae deletion strains, locus YLR113W, strain HOG1, hits give low values 1.01 | S. cerevisiae deletion strains, locus YLR221C, strain rsa3, hits give low values 0.991 | S. cerevisiae deletion strains, locus YLR258W, strain gsy2, hits give low values 0.989 | S. cerevisiae deletion strains, locus YLR262C, strain YPT6 (second series), hits give low values 1 | S. cerevisiae deletion strains, locus YLR262C, strain YPT6, hits give low values 1.08 | S. cerevisiae deletion strains, locus YLR268W, strain sec22, hits give low values 0.998 | S. cerevisiae deletion strains, locus YLR320W, strain mms22, hits give low values 0.989 | S. cerevisiae deletion strains, locus YLR342W, strain FKS1, hits give low values 0.977 | S. cerevisiae deletion strains, locus YLR357W, strain rsc2, hits give low values 0.999 | S. cerevisiae deletion strains, locus YLR370C, strain arc18, hits give low values 0.967 | S. cerevisiae deletion strains, locus YLR371W, strain rom2, hits give low values 0.998 | S. cerevisiae deletion strains, locus YLR384C, strain iki3, hits give low values 0.975 | S. cerevisiae deletion strains, locus YLR418C, strain cdc73, hits give low values 1.03 | S. cerevisiae deletion strains, locus YML016C, strain PPZ1, hits give low values 1 | S. cerevisiae deletion strains, locus YML032C, strain rad52, hits give low values 1.01 | S. cerevisiae deletion strains, locus YML120C, strain ndi1, hits give low values 0.981 | S. cerevisiae deletion strains, locus YML124C, strain tub3, hits give low values 1.01 | S. cerevisiae deletion strains, locus YMR058W, strain fet3, hits give low values 0.999 | S. cerevisiae deletion strains, locus YMR078C, strain ctf18, hits give low values 1.01 | S. cerevisiae deletion strains, locus YMR125W, strain sto1, hits give low values 0.982 | S. cerevisiae deletion strains, locus YMR129W, hits give low values 0.994 | S. cerevisiae deletion strains, locus YMR205C, strain PFK2, hits give low values 1.01 | S. cerevisiae deletion strains, locus YMR223W, strain ubp8, hits give low values 1.01 | S. cerevisiae deletion strains, locus YMR231W, strain pep5, hits give low values 0.957 | S. cerevisiae deletion strains, locus YMR307W, strain GAS1, hits give low values 0.93 | S. cerevisiae deletion strains, locus YNL067W, strain RPL9B, hits give low values 1 | S. cerevisiae deletion strains, locus YNL071W, strain lat1, hits give low values 0.989 | S. cerevisiae deletion strains, locus YNL153C, strain GIM3, hits give low values 1.01 | S. cerevisiae deletion strains, locus YNL183C, strain NPR1, hits give low values 0.931 | S. cerevisiae deletion strains, locus YNL209W, strain ssb2, hits give low values 0.984 | S. cerevisiae deletion strains, locus YNL233W, strain BNI4, hits give low values 0.985 | S. cerevisiae deletion strains, locus YNL248C, strain rpa49, hits give low values 1 | S. cerevisiae deletion strains, locus YNL250W, strain rad50, hits give low values 1.01 | S. cerevisiae deletion strains, locus YNL271C, strain bni1, hits give low values 1.01 | S. cerevisiae deletion strains, locus YNL298W, strain CLA4, hits give low values 1 | S. cerevisiae deletion strains, locus YNL307C, strain MCK1, hits give low values 1 | S. cerevisiae deletion strains, locus YNL322C, strain KRE1 (second series), hits give low values 0.981 | S. cerevisiae deletion strains, locus YNR049C, strain mso1, hits give low values 0.988 | S. cerevisiae deletion strains, locus YNR052C, strain pop2, hits give low values 1.01 | S. cerevisiae deletion strains, locus YOL006C, strain TOP1, hits give low values 1.01 | S. cerevisiae deletion strains, locus YOL012C, strain htz1 0.65 | S. cerevisiae deletion strains, locus YOL147C, strain pex11, hits give low values 1.01 | S. cerevisiae deletion strains, locus YOR001W, strain rrp6, hits give low values 0.953 | S. cerevisiae deletion strains, locus YOR061W, strain CKA2, hits give low values 1.01 | S. cerevisiae deletion strains, locus YOR069W, strain VPS5, hits give low values 0.997 | S. cerevisiae deletion strains, locus YOR070C, strain gyp1, hits give low values 0.992 | S. cerevisiae deletion strains, locus YOR080W, strain dia2, hits give low values 0.988 | S. cerevisiae deletion strains, locus YOR083W, strain WHI5, hits give low values 1.02 | S. cerevisiae deletion strains, locus YOR106W, strain vam3, hits give low values 1.03 | S. cerevisiae deletion strains, locus YOR136W, strain idh2, hits give low values 1.01 | S. cerevisiae deletion strains, locus YOR144C, strain elg1, hits give low values 1.02 | S. cerevisiae deletion strains, locus YOR184W, strain ser1, hits give low values 0.996 | S. cerevisiae deletion strains, locus YOR231W, strain MKK1, hits give low values 1.01 | S. cerevisiae deletion strains, locus YOR265W, strain rbl2, hits give low values 0.984 | S. cerevisiae deletion strains, locus YOR270C, strain vph1, hits give low values 0.98 | S. cerevisiae deletion strains, locus YOR290C, strain snf2, hits give low values 0.97 | S. cerevisiae deletion strains, locus YOR316C, strain cot1, hits give low values 1.02 | S. cerevisiae deletion strains, locus YPL051W, strain arl3, hits give low values 1.01 | S. cerevisiae deletion strains, locus YPL078C, strain atp4, hits give low values 1.01 | S. cerevisiae deletion strains, locus YPL106C, strain sse1, hits give low values 0.969 | S. cerevisiae deletion strains, locus YPL240C, strain hsp82, hits give low values 0.988 | S. cerevisiae deletion strains, locus YPL241C, strain CIN2, hits give low values 1 | S. cerevisiae deletion strains, locus YPL256C, strain CLN2, hits give low values 0.942 | S. cerevisiae deletion strains, locus YPR119W, strain clb2, hits give low values 1.01 | S. cerevisiae deletion strains, locus YPR141C, strain kar3, hits give low values 1.01 | S. cerevisiae deletion strains, locus YPR163C, strain tif3, hits give low values 1.01 | S. cerevisiae deletion strains, locus YPR167C, strain met16, hits give low values 1.01 | S. cerevisiae deletion strains, strain wtn01, hits give low values 1 | S. cerevisiae strains, strain wild type, hits give low values 0.996
